VACV mCherry inh – vaccinia inhibition (mCherry reporter); Potency, µM (top dose mostly 36.5 µM), inactives show top-dose activity change, negative = inhibition, usual class: inhibitors; AID 720579; 310,000 compounds, 0.63% hits; Vaccinia virus mCherry reporter infection, fluorescence; calls by dose curve; tested in A549 cells; also: nearly all actives have a fitted effect of over 35% in size
VACV Venus inh – vaccinia inhibition (Venus reporter) | Potency, µM (doses to about 36.5 µM), for inactives: top-dose activity change, negative = inhibition, hits mostly inhibitors | 330,000 compounds, 0.46% hits | AID 720580 | Vaccinia virus Venus reporter expression, fluorescence; calls by dose curve; tested in A549 cells; also: nearly all actives have a fitted effect of over 30% in size
LASV entry inh – blocks Lassa virus binding to or entry into cells | Potency, µM (series often up to 37.9 µM), without a hit: at the top dose activity change, negative = inhibition, actives largely listed as inhibitors | 300,000 compounds, 1.2% hits | Lassa virus pseudotype entry inhibition, cell reporter; calls by dose curve; tested in HEK293 cells; also: nearly all actives have a fitted effect of over 50% in size
Sm TGR inh – blocks Schistosoma mansoni thioredoxin glutathione reductase; 360,000 compounds, 3% hits; Q962Y6; purified TGR, DTNB reduction, TNB absorbance 405 nm; Potency, µM (doses to about 114 µM), without a hit: at the highest dose activity change, negative = inhibition, hits mostly inhibitors; active = well fitted inhibition curve with a large enough effect; inconclusive = small, poorly fitted or top-dose-only effect; inactive = no such curve, though single readings can be large or run the other way; also: nearly all actives have a fitted effect of over 60% in size
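First, TGR (20 nM dispensed) and NADPH were mixed with compound. Second, a 15 min room-temperature incubation followed. Third, further NADPH and then DTNB were added to start the reaction. Finally, TNB absorbance was monitored kinetically.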
FMDV antiviral – foot and mouth disease virus antiviral activity; Potency, µM (top dose mostly 57.9 µM), for inactives: top-dose activity change, negative = inhibition, hits mostly inhibitors; 410,000 compounds, 1.2% hits; FMDV antiviral cell-based qHTS; calls by dose curve; tested in HEK293T cells; also: read-out not given here; nearly all actives have a fitted effect of over 45% in size
Marburg entry inh – blocks Marburg virus binding to or entry into cells; Marburg virus pseudotyped entry inhibition, cell reporter; Potency, µM (highest dose often 37.8 µM), without a hit: at the top dose activity change, negative = inhibition, usual class: inhibitors; 300,000 compounds, 1.8% hits; AID 540276; calls by dose curve; tested in HEK293 cells
An asterisk follows results filed as active; i = inactive; ? = inconclusive; . = not tested or not shown; [ ] = another dose, or the depositor's remark. Compounds with a hit are over-represented: about 5.4% of the library has one in this group of screens. % is scaled to controls: 0 for no effect and ±100 for the full control effect; potency is read from the fitted curve at half-maximal effect.

SMILES	VACV mCherry inh	VACV Venus inh	LASV entry inh	Sm TGR inh	FMDV antiviral	Marburg entry inh
COc1cc(C(=O)OCc2cc(=O)n3ccsc3n2)cc(OC)c1OC	-12%	-13%	-25%[46.1 µM]	2%	-25%	.
O=C(c1ccco1)N1CCN(c2ncnc3c2[nH]c2ccc(Br)cc23)CC1	.	-26%	?	?	?	?
Cc1ccc(NC(=S)NCCSc2ccc(Cl)cc2)cc1	0%	-1%	-9%	-16%	19%	?
CCSc1nc(O)c([C@H]2OC(=O)c3c2ccc(OC)c3OC)c(=O)n1-c1ccccc1	.	.	.	.	.	0%
CCCn1c(CCC(=O)O)ccc1-c1cccs1	-8%	-14%	-2%	3.5µM*	-4%	2%[46.1 µM]
C#CCNC(=O)[C@H]1C=C(OC)C(=O)C[C@H]2c3ccccc3C[C@]12C	.	.	.	.	.	8%[14.2 µM]
Cc1ccc(-c2nc(CS(=O)CC(=O)NCCc3ccc(Cl)cc3)c(C)o2)cc1 (centres undefined)	-7%	-17%	?	-5%	-12%	-18%[46.1 µM]
Cc1cccc(N(C)S(=O)(=O)c2nnc(NC(=O)C(C)(C)C)s2)c1	-13%	-10%	9%[46.1 µM]	7%	-16%	.
O=C(Nc1ccc2c(c1)oc1ccccc12)C1CC1	i	-18%	12%	6%	28%	?
O=C(CSc1nc2c(sc3ccccc32)c(=O)n1CCCN1CCOCC1)NC1CCCC1	.	.	-3%	5%	27%	8.2µM*
Cc1ccc(NC(=S)Nc2ccc(S(=O)(=O)N3CCOCC3)cc2)cc1S(=O)(=O)N1CCOCC1	0%	-4%	11µM*	16µM*	-6%	-1%[46.1 µM]
CC(C)N1C(=S)N(Cc2ccco2)C(=O)C1CC(=O)Nc1ccccc1 (centres undefined)	-7%	5%	-14%	40µM*	-5%	2%[46.1 µM]
O=C(Nc1ccc2nc(-c3ccc(Br)o3)[nH]c2c1)c1ccco1	.	-39%	?	0%	-15%	?
Nc1nc2c(s1)CCc1ccccc1-2	.	.	.	0%	19%	.
c1csc(CNc2nc(CN3CCCC(c4nc5ccccc5o4)C3)nc3ccccc23)c1 (centres undefined)	-14%	2%	.	.	8%	.
Cc1ccc(C(=O)Nc2nnc(S(=O)(=O)N3CCCc4ccccc43)s2)cc1	-9%	-10%	4%[46.1 µM]	6%	31%	.
COc1ccc(-c2nnc(SCC(=O)c3ccc(C)o3)o2)cc1	28µM*	?	?	1%	-9%	?
O=C(c1n[nH]c(=O)c2ccccc12)N1CCN(S(=O)(=O)c2ccccc2Cl)CC1	.	.	.	-10%	?	.
N=c1c2c(-c3ccccc3)c(-c3ccccc3)oc2ncn1CCN1CCOCC1	.	.	1%	5%	?	?
COc1ccc(C(CCN2CCCCC2)c2c(O)cc(OC)cc2OC)cc1 (centres undefined)	-7%	-19%	.	40µM*	-23%	.
O=C1CC(N2CCN(c3ccccc3)CC2)C(=O)N1c1ccc2c(c1)OCO2 (centres undefined)	10%	-6%	1%	-16%	2%	37%[46.1 µM]
OC(c1ccccc1)C1CN(Cc2ccccc2)CCC1(O)c1ccccc1 (centres undefined)	-6%	-20%	-9%	20µM*	.	?
Cn1c(=O)c2sccc2n2c(CCCC(=O)NC3CCCCC3)nnc12	-4%	-5%	2%[46.1 µM]	-5%	-9%	.
Cc1ccc2oc(C(=O)N(C)Cc3ccc(C)o3)c(C)c2c1	-16%[7.34 µM]	-8%[7.34 µM]	.	2.2µM*	4%	.
CCCSc1nc2c(cnn2-c2ccc(C)cc2)c(=O)[nH]1	?	28µM*	3%	-10%	-13%	3%
SMILES	VACV mCherry inh	VACV Venus inh	LASV entry inh	Sm TGR inh	FMDV antiviral	Marburg entry inh
C1=C(c2ccc(-c3ccccc3)cc2)Nc2ncnn2C1c1ccco1 (centres undefined)	.	82%	21%	22µM*	-23%	?
CCn1c(SCC(=O)Nc2ccc3c(c2)OCO3)nnc1C1CC1	-6%	13%	14%[46.1 µM]	0%	-14%	21%[46.1 µM]
CCOC(=O)C(=O)Nc1ccc(F)cc1	.	-9%	6%	-9%	11%	5%
CCN(CC)CCn1c2ccccc2c2nc3ccccc3nc21	.	.	.	50µM*	-15%	.
Cc1ccc2[nH]c(=O)c(CN(Cc3ccco3)C(=O)c3cccs3)cc2c1	.	.	.	-13%	.	.
CCOC(=O)c1ccccc1NS(=O)(=O)c1c(-c2ccc(C)cc2)csc1C(=O)OC	-1%	-14%	-29%[46.1 µM]	-16%	0%	.
CN(C)Cc1c(C(=O)N/N=C/c2ccco2)nnn1-c1nonc1N	-11%	-10%	4%	1%	-3%	18%[46.1 µM]
O=C(Nc1cc(Sc2ccccn2)cc([N+](=O)[O-])c1)c1cccc(F)c1	?	?	?	7%	32µM*	?
CCCNC(=O)/C=C/c1ccc(C(C)C)cc1	-12%	-17%	18µM*	-2%	48%	?
CCOC(=O)CSc1nnc(NCC(=O)OC(C)C)c(=O)[nH]1	-1%	-4%	-14%	13µM*	-14%	7%
COc1ccc(OCCC(=O)OCC(=O)NCc2ccco2)cc1	-18%	-14%	3%	50µM*	1%	-4%
CCCCN(C)Cc1c(C(=O)N2CCc3ccccc3C2)nc2ccc(Cl)cn12	-8%	-4%	-7%[46.1 µM]	45µM*	-28%	?
CCC(=NCCc1c[nH]c2ccccc12)c1c(O)n(-c2ccc(C)cc2)c(=O)[nH]c1=O	-26%	-20%	1.8µM*	-8%	-9%	?
COc1ccc2[nH]cc(CCNc3ccnc(-c4ccc5c(c4)OCO5)n3)c2c1	.	.	.	.	-6%	.
c1coc(-c2nnc3sc(-c4cccs4)nn23)c1	.	.	-1%	18µM*	-9%	8%
COc1ccc(OC)c(-c2nnc3n2N=C(c2ccc(OC)c(OCC4CC4)c2)CS3)c1	.	.	.	.	32µM*	.
CC(O)(COc1ccccc1)c1ccc2c(c1)CN(Cc1ccc3nsnc3c1)CCO2 (centres undefined)	-12%	6%	.	.	-16%	.
CCn1nc(C)c2c(-c3ccccc3)cc(=O)n(C(C)C(=O)NCCC(C)C)c21 (centres undefined)	1%	7%	-34%[46.1 µM]	-10%	-4%	.
COc1cccc(Cn2c(CNS(=O)(=O)c3ccc(F)c(Cl)c3)nc3cccnc32)c1	?	-17%	13%[46.1 µM]	14%	46%	.
Cc1ccc(O)c(NC(=O)c2noc(C(C)C)c2[N+](=O)[O-])c1	.	.	.	35µM*	91%	.

Bioassay records: PubChem BioAssay, National Center for Advancing Translational Sciences (NCATS)
